Rows were chosen to be rich in hits. Some 12% of all compounds tested hit in one or more screens of this group.
G9a inh = G9a (human) methyltransferase inhibition; G9a H3K9 monomethylation, AlphaScreen, 2 h; Potency, µM (titrated, usually from 102 µM), inactives show at the top dose activity, negative = inhibition, hits mostly inhibitors; 350,000 tested, 8.8% active; further: on the % scale 0 is the no-effect control and ±100 the full control effect; nearly all actives have a fitted effect of over 75% in size
Target sequence (Q96KQ7 913-1193 limits assumed): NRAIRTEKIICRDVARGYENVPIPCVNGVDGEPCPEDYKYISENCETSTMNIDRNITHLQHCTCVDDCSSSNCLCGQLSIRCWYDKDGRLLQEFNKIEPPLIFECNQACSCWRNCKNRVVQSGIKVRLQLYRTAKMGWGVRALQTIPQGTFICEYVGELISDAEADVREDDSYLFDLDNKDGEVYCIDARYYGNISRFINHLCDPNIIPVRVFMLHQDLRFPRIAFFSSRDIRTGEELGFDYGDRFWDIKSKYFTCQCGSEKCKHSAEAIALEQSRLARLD
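Using a bead-based AlphaScreen, monomethylated H3K9 product from 2 h room-temperature reactions (G9a 20 nM, peptide 500 nM, SAM 20 uM) was detected with 0.5 ug/mL rabbit anti-H3K9me1 antibody.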
HP1b binding inh = HP1-beta chromodomain-methylated histone interaction inhibition; Potency, µM (highest dose often 114 µM), for inactives: top-dose activity change, negative = inhibition, actives largely listed as inhibitors; AID 540317; 390,000 tested, 0.56% active; AlphaScreen HP1-beta / biotin-H3K9me3 peptide binding; P83916; further: nearly all actives have a fitted effect of over 70% in size
Target sequence (P83916 whole entry, looked up): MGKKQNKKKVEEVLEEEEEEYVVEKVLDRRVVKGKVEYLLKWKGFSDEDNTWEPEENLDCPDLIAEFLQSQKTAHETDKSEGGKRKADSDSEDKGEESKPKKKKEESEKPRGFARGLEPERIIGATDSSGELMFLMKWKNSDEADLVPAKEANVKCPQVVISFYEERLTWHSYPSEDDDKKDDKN
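AlphaScreen: HP1-beta (50 nM) preformed 30 min with biotin-H3(1-18)K9me3 peptide (50 nM) in PBS pH 7.4, 0.01% Tween-20. Compound added for 30 min at RT, then streptavidin donor/nickel chelate acceptor beads (10 ug/mL) for 30 min.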
BAZ2B block = blocks human BAZ2B. AlphaScreen BAZ2B-H3K14Ac peptide displacement. Potency, µM (titrated, usually from 114 µM), for inactives: at the highest dose activity change, negative = inhibition, most hits filed as inhibitors. 360,000 tested, 4.4% active; further: on the % scale 0 is the no-effect control and ±100 the full control effect; nearly all actives have a fitted effect of over 60% in size
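Complex of BAZ2B and biotin-H3K14Ac (50 nM apiece) forms over 30 min at RT, then faces library compounds up to 110 uM for another 30 min; AlphaScreen beads added, 20 min dark incubation, luminescence read.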
Sfp inh = Sfp phosphopantetheinyl transferase inhibition; Biochemical Sfp PPTase activity, qHTS; Potency, µM, for inactives: largest response in the series, negative = inhibition, most hits filed as inhibitors; 310,000 tested, 3.5% active; AID 1490;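 further: the enzyme is Sfp with the accession as filed and its product quenches rhodamine fluorescence; 0% = enzyme reaction without inhibitor and -100% = no enzyme wells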
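Buffer: 50 mM Hepes-Na pH 7.6, 10 mM MgCl2, 0.01% Nonidet P-40, 0.01% BSA. Enzyme 15 nM, pre-exposed to compound 15 min; substrates then added and fluorescence change tracked over 30 min.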
JMJD2A Tudor inh = inhibitors of human JMJD2A Tudor domain | AlphaScreen JMJD2A-Tudor / H3K4me3 peptide binding | Potency, µM (doses to about 114 µM), for the others: at the top dose activity change, negative = inhibition, actives largely listed as inhibitors | 390,000 tested, 4.4% active | AID 504339; further: on the % scale 0 is the no-effect control and ±100 the full control effect; nearly all actives have a fitted effect of over 50% in size
L3MBTL1 block = blocks human L3MBTL1; Q9Y468; AlphaScreen L3MBTL1–H3K9me1 peptide binding; Potency, µM (doses to about 57.1 µM), for inactives: at the top dose activity, negative = inhibition, most hits filed as inhibitors; 230,000 tested, 0.66% active; further: on the % scale 0 is the no-effect control and ±100 the full control effect; nearly all actives have a fitted effect of over 60% in size
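L3MBTL1 (50 nM) pre-complexed 30 min with biotinylated H3(1-15)K9me1 peptide (75 nM), then compounds added for 30 min at room temperature; AlphaScreen streptavidin donor/nickel chelate acceptor beads (10 ug/mL final) read after 30 min dark incubation.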
An asterisk follows results filed as active; ? = inconclusive; nt = no result given; ! = not active in a repeat; [ ] = another dose, or the depositor's remark. The call rests on the fitted dose curve; in most records, active means well fitted curve in the direction sought with a large enough effect; inconclusive means small, poorly fitted or top-dose-only effect, or another doubt; inactive means no such curve, though single readings can be large; an effect the other way counts as inactive or inconclusive. Potency means the concentration at half of the fitted maximal effect.

SMILES	G9a inh	HP1b binding inh	BAZ2B block	Sfp inh	JMJD2A Tudor inh	L3MBTL1 block
CCOC(=O)C1(CCOc2ccccc2)CCN(Cc2cc(OC)c(O)c(OC)c2)CC1	79µM*	-25%	-33%	5%	?	-2%
Cc1cc(OC(C)C(=O)N(Cc2ccco2)Cc2ccco2)cc(C)c1Cl (stereo unspecified)	-1%[59 µM]	23%	12%	nt	-19%	nt
CCc1cccc(CC)c1NC(=O)c1ccc2c(c1)CCN2S(=O)(=O)c1ccccc1	2.5µM*	7%	1%	nt	-12%	nt
CC(=O)Nc1ccc(N=Nc2ccccc2)cc1[N+](=O)[O-]	nt	-35%	nt	nt	?	nt
CCNc1ccc(S(=O)(=O)N(C)C)cc1[N+](=O)[O-]	nt	-6%	?	0%	32µM*	3%
O=C1C(Cl)=C(N2CCOCC2)C(=O)N1c1cccc(Cl)c1	?	76%	33%	-5%	?	8%
O=C(NN1C(=O)/C(=C/c2cccc(O)c2)SC1=S)c1ccccc1O	-8%[59 µM]	-18%[57 µM]	45µM*	0%	45µM*	nt
CCCCn1c(=O)nc2n(-c3ccc(C)cc3)c3ccccc3cc-2c1=O	18%	nt	5%	-18%	-5%	0%
CCCSc1nc(N)c2c3c(sc2n1)CN(C)CC3	-46%[12.7 µM]	40%	0%	3%	-14%	-4%
C[C@H](CO)N1C[C@H](C)[C@@H](CN(C)Cc2ccc(Cl)c(Cl)c2)Oc2c(NS(=O)(=O)c3cccs3)cccc2C1=O	nt	9%	nt	nt	?	2%
COc1ccc(CN(CC(=O)NC2CCCC2)C(=O)c2ccc(-c3ccccc3)[nH]2)cc1	?	-19%	28µM*	23%	?	?
O=C(CSc1cn[nH]n1)Nc1ccccc1C(F)(F)F	25µM*	39%	0%	-18%	7%	nt
COc1ccc(NCC(=O)N/N=C(\C)c2cc3ccccc3o2)cc1	16µM*	-18%	35µM*	-26%	?	?
O=C(O)CCc1ccc(-c2ccccc2)n1Cc1ccco1	32µM*	3%	50µM*	35µM*	?	nt
CCCCOc1ccc(CSc2n[nH]c(C)n2)cc1	28µM*	41%	-4%	1%	-17%	5%
Clc1cccc(CNc2nc(-c3cccnc3)nc3ccccc23)c1	45µM*	-14%	?	-29%	?	nt
CC(=O)N(C1=C(Cl)C(=O)c2ccccc2C1=O)C1CCCCC1	nt	7.9µM*	22µM*	0.79µM*	1.6µM*	?
COc1ccc(CCN2CC(C(=O)Nc3ccc4c(c3)OCO4)CC2=O)cc1OC (stereo unspecified)	1%[59 µM]	?	?	-2%	79µM*	nt
COc1cc(C(CCN2CCCC2)c2c(OC)cc(OC)c3c2OC(=O)CC3c2ccc(N(C)C)cc2)cc(OC)c1OC (stereo unspecified)	nt	?	nt	-4%	28µM*	nt
Cc1nc2ncccn2c1-c1csc(Nc2ccc(O)cc2)n1	11µM*	20%	?	?	-25%	-21%
O=C(CI)Nc1cccc2cccnc12	nt	-20%	nt	nt	20µM*	nt
C[C@H](CO)N1C[C@H](C)[C@@H](CN(C)S(C)(=O)=O)Oc2ccc(NC(=O)CCN3CCOCC3)cc2C1=O	nt	27%	nt	nt	-21%	0%
O=C(Nc1cc([N+](=O)[O-])ccc1O)c1cccc(C(=O)Nc2cc([N+](=O)[O-])ccc2O)c1	-12%[59 µM]	-24%	50µM*	13%	?	-6%
Cc1cc(C)cc(OCC(=O)Nc2ccc3c(c2)OCO3)c1	?	38%	-24%	-7%	-14%	-9%
CN(C)C(=O)c1ccc(S(=O)(=O)NCc2ccccc2Cl)s1	23%[59 µM]	34%	1%	nt	-12%	nt
SMILES	G9a inh	HP1b binding inh	BAZ2B block	Sfp inh	JMJD2A Tudor inh	L3MBTL1 block
CCCN(CCC)CC(O)Cn1cc(/C=C/C(=O)c2ccccc2)c2ccccc21 (stereo unspecified)	?	9%	nt	-25%	?	nt
COc1ccc(NS(=O)(=O)c2cccc(C(=O)N/N=C/c3ccc4c(c3)OCCO4)c2)cc1	4%[59 µM]	19%	-28%	16µM*	-19%	-8%
Cc1ccc(-c2nnc(SCC(=O)Nc3cccnc3Cl)n2N)cc1	nt	54%	nt	nt	-5%	-2%
COc1cc(C(CCN2CCCCC2)c2c(OC)cc(OC)c3c2OC(=O)CC3c2ccc(N(C)C)cc2)cc(OC)c1OC (stereo unspecified)	nt	?	nt	-24%	40µM*	nt
O=C(Nc1nc2ccc(F)cc2s1)c1nc(S(=O)(=O)Cc2ccccc2F)ncc1Cl	33%[59 µM]	94%	-11%	nt	-26%	nt
CCC(=O)N[C@@H]1Cc2ccccc2[C@@H](c2ccccc2)C1	nt	nt	nt	12%	nt	nt
Cc1ccc(-c2nc(CCN3C(=O)c4ccccc4C3=O)cs2)cc1	37%	97%	30%	-3%	18%	10%
CC[C@]1(c2cccc(C)c2)C(=O)N(C(=O)OC)N1C(=O)OC	40µM*	50%	-37%	-19%	-1%	-4%
COc1ccc2c(c1)CCC(C)N2C(=O)C(=O)c1c[nH]c2ccccc12 (stereo unspecified)	-27%	35%	-23%	14%	-4%[11.4 µM]	nt
Cc1cccc(-n2c(-c3csc(C(C)C)c3)n[nH]c2=S)c1	?	12%	-33%	1%	?	nt
Cc1ccc(NC(=O)CSc2nc(-c3cccs3)nc3cc(=O)[nH]n23)cc1C	25%[12.7 µM]	-21%	50µM*	nt	79µM*	?
Cc1ccc(-c2nc(CCNC(=O)C(=O)Nc3ccc(F)cc3F)cs2)cc1	7%[59 µM]	31%[57 µM]	3%	nt	5%	nt
Cc1cc(-c2n[nH]c(=S)n2-c2ccccc2C)cs1	1.3µM*	20%	-4%	?	35µM*	1%
O=C(/C=C/c1ccco1)N(Cc1ccccc1)C1CCS(=O)(=O)C1 (stereo unspecified)	35µM*	26%	-28%	25µM*	-15%	-5%
Cc1cc(C)n2c(SCC(=O)NCc3ccc4c(c3)OCO4)nnc2n1	11µM*	-22%	-1%	71µM*	79µM*	nt
Cc1ccc(C(=O)NC(=S)Nc2ccc(N3CCN(C(=O)c4ccco4)CC3)cc2)cc1	?	?	?	-4%	?	nt
Clc1ccccc1-c1nn2c(-c3cc(-c4ccccc4)n[nH]3)nnc2s1	nt	20%[57 µM]	nt	nt	-11%[57.1 µM]	nt
Cc1ccc(-c2nn[nH]n2)cc1Cl	50µM*	25%	89µM*	25%	-5%	4%
